Assay results taken from PubChem BioAssay (NCI).
About 83,000 compounds went through this panel and 20% of them were active in at least one assay; those are over-represented in the sample as a whole.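 96-well plates, one dose, 48 hours. Percent growth reported; active if below 10.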 Unmarked numbers belong to inactive results. Activity calls are given as the source filed them.

Tests used:
Test in all cases: NCI-60 one-dose screen, 48 h (100 = growth as untreated, 0 = no growth, -100 = all killed)
[1] = system: SR leukemia; conditions: 10 µM unless noted
[2] = system: RPMI-8226 leukemia; conditions: 10 µM unless noted
[3] = system: OVCAR-8 ovarian; conditions: 10 µM unless noted
[4] = system: OVCAR-5 ovarian; conditions: 10 µM unless noted
[5] = system: OVCAR-4 ovarian; conditions: 10 µM unless noted
[6] = system: SK-OV-3 ovarian; conditions: 10 µM unless noted
[7] = system: OVCAR-3 ovarian; conditions: 10 µM unless noted
[8] = system: HS 578T breast; conditions: 10 µM
[9] = system: NCI/ADR-RES ovarian; conditions: 10 µM unless noted
[10] = system: T-47D breast; conditions: 10 µM unless noted
[11] = system: MDA-MB-435 melanoma; conditions: 10 µM unless noted
[12] = system: SW-620 colon; conditions: 10 µM unless noted
[13] = system: MCF7 breast; conditions: 10 µM unless noted
[14] = system: HCT-116 colon; conditions: 10 µM unless noted
[15] = system: HCC-2998 colon; conditions: 10 µM unless noted
[16] = system: KM12 colon; conditions: 10 µM unless noted
[17] = system: IGROV1 ovarian; conditions: 10 µM unless noted
[18] = system: BT-549 breast; conditions: 10 µM unless noted

Row | Structure (SMILES) | growth [1] | growth [2] | growth [3] | growth [4] | growth [5] | growth [6] | growth [7] | growth [8] | growth [9] | growth [10] | growth [11] | growth [12] | growth [13] | growth [14] | growth [15] | growth [16] | growth [17] | growth [18]
1 | Cc1[nH]n(C(=O)c2ccncc2)c(=O)c1N=Nc1ccc(O)c(C(=O)O)c1 | 10.1% | 51.5% | 115% | 123% | 109% | 108% | 105% | 96.2% | 110% | 132% | 126% | 105% | 109% | 75.3% | 117% | 104% | – | –
2 | O=C(CI)NCCNc1cccc2c(S(=O)(=O)O)cccc12 | 90.4% | 101% | 110% | 107% | 110% | – | 100% | 104% | 106% | 103% | 93.2% | 102% | 99.9% | 96% | 112% | 95.7% | 97.6% | 96.8%
3 | O=S(=O)(NCC[C@@H]1C[C@H]1c1ccc2ccccc2c1)c1ccc(C(F)(F)F)cc1 | 92.7% | 76% | 97.4% | 99.3% | 79.6% | – | 101% | 89.6% | 94.3% | – | 99.1% | 98.6% | 91.1% | 88% | 101% | 95.2% | 92% | 92.5%
4 | N[C@@H](CO)C(=O)O | 103% | 96.9% | 99.8% | 104% | 109% | 111% | 98.4% | 117% | 95.4% | 96.9% | 97.4% | – | 104% | 103% | 98.1% | 102% | – | 104%
5 | Nc1ccc(N(O)/C=C2\C=CC=CC2=O)cc1N | 95.3% | 52.8% | 95.4% | 71.1% | 99.6% | 107% | 89.1% | 94.2% | 82% | 78.8% | 97.7% | 105% | 115% | 85.1% | 93.4% | 83.3% | – | 103%
6 | O=C(CCc1nc2sc3c(c2c(=O)[nH]1)CCC3)NCc1cn(-c2ccccc2)nc1-c1ccccc1 | -18% (active) | 90% | 44.3% | 86.2% | -48% (active) | – | 16.9% | 48.4% | 69.5% | -0.261% (active) | 76.1% | 28.7% | 34.1% | – | 87.5% | 85.3% | 93% | 95.6%
7 | NS(=O)(=O)c1ccc(N2N=C(c3ccc(Br)cc3)CC2c2cn(-c3ccccc3)nc2-c2ccc(Cl)cc2)cc1 (stereo not drawn) | 72% | 74% | 90.6% | 102% | 93.7% | 94.7% | 95.1% | 100% | 86.6% | 69.2% | 79.6% | 96.1% | 53.1% | 63% | 77.8% | 74.9% | – | –
8 | NS(=O)(=O)c1ccc(N2N=C(c3cccs3)CC2c2ccccc2O)cc1 (stereo not drawn) | 1.1% (active) | 7.41% (active) | 9.96% (active) | 9.55% (active) | 60.8% | 6.78% (active) | -20.6% (active) | 17.3% | 27.3% | 46.1% | -41.1% (active) | 19.3% | 4.97% (active) | 3.06% (active) | -8.11% (active) | -15.8% (active) | – | -15.4% (active)
9 | O=C(O)/C=C(\c1nc2ccc([N+](=O)[O-])cc2[nH]1)c1cc(Cl)ccc1O | 29.6% | -15.7% (active) | 24.5% | 87.1% | 8.51% (active) | – | -16% (active) | 45.9% | 17.7% | 5.42% (active) | 20.5% | 28.6% | 13.4% | 8.05% (active) | 27.8% | 21.3% | 25.7% | 8.6% (active)
